HT1080NT lethal: kills 2HG-producing HT-1080-NT fibrosarcoma cells. HT-1080-NT fibrosarcoma viability, CellTiter-Glo ATP luminescence, 48 h. Potency, µM (titrated, usually from 46.1 µM), inactives show at the top dose activity, negative = less viability, actives largely listed as cytotoxic. actives 1.6% (n = 360,000). AID 686970;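 also: NT is the 2HG producing partner of a matched IDH1 knockdown line; potency is read from the fitted curve at half-maximal effect; 0% = DMSO-treated cells and -100% = media-only wells without cells; nearly all actives have a fitted effect of over 55% in size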
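Toxicity toward the 2HG-producing NT line was scored as %Activity, normalised to DMSO and no-cell wells, from CellTiter-Glo luminescence after 48 hours' treatment.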
DT40 TDP1 no CPT: qHTS for Inhibitors of human tyrosyl-DNA phosphodiesterase 1 (TDP1): qHTS in cells in absence of CPT | actives 15% (n = 420,000) | DT40 Tdp1-/- hTDP1 cells, no CPT, ATP luminescence, 48 h | Potency, µM (doses to about 46.2 µM), without a hit: at the highest dose activity change, negative = growth inhibition, hits mostly inhibitors; also: potency is read from the fitted curve at half-maximal effect; nearly all actives have a fitted effect of over 55% in size
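Seeded 400 DT40-hTDP1 cells/well (vehicle DMSO, no 20 nM CPT); pinned compounds; ≥48 hr at 37 °C; CellTiter-Glo luminescence as viability measure.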
HT1080 IDH1KD tx: kills HT-1080 cells with IDH1 knockdown. Potency, µM (titrated, usually from 46.1 µM), without a hit: top-dose activity, negative = toxicity, actives largely listed as cytotoxic. actives 2% (n = 360,000). HT-1080 IDH1 knockdown viability, ATP luminescence, 48 h. AID 686971;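 also: potency is read from the fitted curve at half-maximal effect; 0% = DMSO wells and -100% = cell-free medium wells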
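% activity derives from luminescence (CellTiter-Glo), normalised to DMSO and no-cell wells. HT-1080-IDH1KD cells, 750/well, had 48 h compound exposure at 37 °C.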
IL1B secr inh: inflammasome signaling inhibition, IL-1 beta readout; THP-1 LPS/ATP IL-1B secretion, AlphaLISA, 16 h; hits give low values; activity change, % at 57.5 µM; actives 4.7% (n = 360,000); in the data active = activity change below about -50%; inconclusive = mostly about -30% to -49%
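THP-1 cells pretreated 1 hr with compounds (up to 57.5 uM final), then stimulated with LPS (250 ng/mL final) plus ATP (1.25 mM final); secreted IL-1B measured by AlphaLISA after 16 hr, decreased signal indicating inhibition.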
DT40 TDP1 CPT: growth inhibition of DT40 Tdp1-/-;hTDP1 cells with camptothecin (screen for TDP1 inhibitors) | chicken DT40 Tdp1-/-;hTDP1 cells + 20 nM CPT, ATP luminescence, 48 h | Potency, µM (highest dose often 46.2 µM), for the others: at the top dose activity change, negative = growth inhibition, usual class: inhibitors | actives 12% (n = 420,000) | AID 686979; also: potency is read from the fitted curve at half-maximal effect; nearly all actives have a fitted effect of over 55% in size
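Cell growth measured by CellTiter-Glo luminescence after a minimum 48 h, 37 C compound exposure with 20 nM CPT in Tdp1-knockout DT40 cells stably expressing hTDP1, seeded 400/well; qHTS titration format.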
* marks the source's active call; other numbers are inactive results; ? = inconclusive; · = no result shown; ! = repeats disagree; [ ] = remark or other dose. Rows were chosen to be rich in hits. Some 19% of all compounds tested hit in one or more screens of this group. Unless noted, calls follow the shape of the dose curve; as a rule, active = well fitted curve in the direction sought with a large enough effect; inconclusive = small, poorly fitted or top-dose-only effect, or another doubt; inactive = no such curve, though single readings can be large; an effect the other way counts as inactive or inconclusive. Unless noted, % is scaled to controls: 0 for no effect and ±100 for the full control effect.

SMILES	HT1080NT lethal	DT40 TDP1 no CPT	HT1080 IDH1KD tx	IL1B secr inh	DT40 TDP1 CPT
O=Cc1c(-c2ccccc2)cc2oc3ccccc3cc1-2	0%	13µM*	3%	4	?
COCC(=O)N1CCC2(CCCN(C(=O)Nc3cccc(C#N)c3)C2)CC1	·	3%	·	·	0%
Cc1cc([N+](=O)[O-])ccc1NC(c1nnc(-c2ccccc2)o1)c1ccccc1F (stereo not drawn)	·	-7%	·	·	8%
O=C(Nc1ccc(O)cc1)c1ccc(NC(=O)C2CCCO2)cc1 (stereo not drawn)	?	-3%	?	-9	-17%
Cc1cccc(N2CCN(C(=O)C3CCCN(C(=O)c4cc5sccc5n4C)C3)CC2)c1C (stereo not drawn)	·	23µM*	·	·	23µM*
CCOc1ccccc1N1CCN(C(=O)CCCc2nc3ccccc3s2)CC1	0%	16µM*	1%	5	?
CC(=O)Nc1cccc(-c2ccnc3c2CC(C)(C(=O)Nc2ccc(Cl)cc2)O3)c1 (stereo not drawn)	9.2µM*	4.1µM*	4.1µM*	-20	1.6µM*
CCCc1ccc2oc(C(=O)N(C)CCn3ccnc3C)c(C)c2c1	-23%	13µM*	-18%	9	21µM*
O=C(C1CCC1)N1CCc2cc(S(=O)(=O)N3CCCCC3)ccc21	4%	?	10%	7	?
CC(C)Cn1c(=O)c2sccc2n2c(CCCC(=O)Nc3ccc(Cl)cc3)nnc12	·	18µM*	·	·	?
COc1ccc(CN2CCN(c3ncnc4sc5c(c34)CC(C)CC5)CC2)cc1F (stereo not drawn)	·	6.5µM*	·	·	15µM*
COc1cccc(-c2cncnc2NCc2ccc(OC)cc2OC)c1	·	16µM*	·	·	?
COC(=O)C1=C(C)N(Cc2ccccc2)C(=O)N[C@H]1CCc1ccccc1	9%	5%	2%	0	7%
Cc1cccc(-c2nnc(SCC(=O)Nc3ncccn3)n2C)c1	-3%	11%	15%	-20	15%
CN(C)c1nc(N(C)C)c2cnn(C)c2n1	-1%	-9%	-6%	20	5%
CCCCC(=O)N(C)c1c(CC)nc2c(OCc3cc(Cl)cc(Cl)c3)cccn12	?	?	?	-62*	?
Cc1cccn2c(=O)cc(COc3ccc(NC(=O)COc4ccc(F)cc4)cc3)nc12	·	-21%	·	·	?
CC/C(=N\NC(=S)Nc1ccc(OC)cc1)c1ccc(OC(F)F)cc1	?	5.8µM*	?	17	2.9µM*
Cn1c(=O)c2c(nc(Br)n2Cc2ccc3ccccc3c2)n(C)c1=O	?	?	-28%	-29	21µM*
CCc1nc2ccc(C(=O)NCc3ccc(OC)cc3)cn2c1N(C)Cc1ccc(OC)cc1	-8%	21µM*	-13%	-11	?
O=C(NCc1ccccc1)C1=C[C@@H](c2csc3ccccc23)C[C@@H](OCc2ccc(CO)cc2)O1	-16%	4.6µM*	-28%	?	2.9µM*
Cc1ccc(S(=O)(=O)N(C)c2ccc(C(=O)N3CCCCC3)cc2)cc1	-1%	?	-9%	20	9.2µM*
Cc1noc(C)c1S(=O)(=O)N(CC(=O)NCCc1ccccc1)c1ccc(C(C)C)cc1	4%	?	7%	17	-26%
CC1CCN(C(=O)c2[nH]cnc2C(=O)NC2CCN(C(=O)OC(C)(C)C)CC2)CC1	0%	-5%	2%	-12	?
O=C(CN1CCCC(O)C1)N1c2ccccc2Sc2ccc(C(F)(F)F)cc21 (stereo not drawn)	0%	-20%	-7%	3	-11%
SMILES	HT1080NT lethal	DT40 TDP1 no CPT	HT1080 IDH1KD tx	IL1B secr inh	DT40 TDP1 CPT
c1ccc(CN2CCN(C(c3ccccc3)c3nnnn3Cc3ccccc3)CC2)cc1 (stereo not drawn)	-1%	18µM*	-7%	-58*	?
Cc1nc(NC(=O)CCl)sc1C(=O)N(C)C	?	15µM*	-24%	-81*	13µM*
COC(=O)[C@@]12CCCCN1[C@H](c1ccc(SC3CCCCC3)cc1)[C@H]1C(=O)N(C)C(=O)[C@H]12	10%	16µM*	21%	0	?
CN(Cc1c(F)cccc1Cl)C(=O)CCc1c[nH]c2ccccc12	-8%	?	-18%	-19	?
Cc1ccc(NC(=O)COC(=O)[C@H](C)N2C(=O)C3CC=CCC3C2=O)cc1S(=O)(=O)N(C)C (stereo partly drawn)	6%	-15%	10%	-4	-19%
Cc1nn(-c2ccccc2)c(-c2ccccc2[N+](=O)[O-])c1C(=O)O	8%	-3%	13%	11	-1%
CS(=O)(=O)N1CCc2cc(NC(=O)c3ccc(Cl)cc3Cl)ccc21	-14%	-28%	-1%	-10	-7%
COc1ccccc1CNS(=O)(=O)c1ccc(N2CCCCS2(=O)=O)cc1	·	23µM*	·	·	?
COc1ccc(Cl)cc1S(=O)(=O)N1CCN=C1C	18%	?	-5%	0	18µM*
Nc1ccc(-c2cc3ccccc3[nH]2)cc1	·	-27%	·	·	-1%
NC(=O)CC(NC(=O)c1cccc(Br)c1)c1ccc(NC2CCCCCCCCCCC2)c([N+](=O)[O-])c1 (stereo not drawn)	15%	-12%	-1%	-2	2%
C/C(=N/NC(=O)C(O)(c1ccccc1)c1ccccc1)c1ccc([N+](=O)[O-])o1	-29%	21µM*	?	-3	21µM*
O=C(CCCl)N1c2ccccc2C=Cc2ccccc21	-6%	15µM*	-26%	-29	?
COc1ccc(NC(=O)CN(c2ccc(OC)cc2)S(=O)(=O)c2ccc(OC)c(OC)c2)cc1	8%	?	-7%	13	-27%
Cc1ccc(NCC(=O)N/N=C/c2ccc(C(=O)O)cc2)cc1	4%	26%	4%	8	2%
COc1ccc(C(CNC(=O)COc2cc(C)ccc2Cl)N2CCCCC2)cc1 (stereo not drawn)	-9%	?	-7%	41	?
